TDP1 cell noCPT = qHTS for Inhibitors of human tyrosyl-DNA phosphodiesterase 1 (TDP1): qHTS in cells in absence of CPT. DT40 Tdp1-/- hTDP1 cells, no CPT, ATP luminescence, 48 h. 15% of 420,000 active. Potency, µM (series often up to 46.2 µM), inactives show top-dose activity change, negative = growth inhibition, actives largely listed as inhibitors; further: potency means the concentration at half of the fitted maximal effect; nearly all actives have a fitted effect of over 55% in size
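Stably hTDP1-transfected Tdp1-null chicken DT40 cells were treated with library compounds minus camptothecin and grown for at least 48 hr at 37 °C, after which cellular ATP was quantified by luminescence.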
IL-1B inflam inh = inflammasome signaling inhibition, IL-1 beta readout; AID 743279; activity change, % at 57.5 µM; THP-1 LPS/ATP IL-1B secretion, AlphaLISA, 16 h; hits give low values; 4.7% of 360,000 active; in the data active means activity change below about -50%; inconclusive means mostly about -30% to -49%
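THP-1 cells pretreated 1 hr with compounds (up to 57.5 uM final), then stimulated with LPS (250 ng/mL final) plus ATP (1.25 mM final); secreted IL-1B measured by AlphaLISA after 16 hr, decreased signal indicating inhibition.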
HT1080 IDH1KD tx = kills HT-1080 cells with IDH1 knockdown; HT-1080 IDH1 knockdown viability, ATP luminescence, 48 h; Potency, µM (highest dose often 46.1 µM), for the others: at the highest dose activity, negative = toxicity, usual class: cytotoxic; 2% of 360,000 active; AID 686971;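 further: potency means the concentration at half of the fitted maximal effect; 0% = DMSO wells and -100% = cell-free medium wells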
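In this qHTS, HT-1080 cells depleted of IDH1 are exposed for 48 h at 37 °C to compound titrations. Toxicity is scored from CellTiter-Glo luminescence, with DMSO as full viability and medium alone as none.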
HT1080-NT tox = kills 2HG-producing HT-1080-NT fibrosarcoma cells; HT-1080-NT fibrosarcoma viability, CellTiter-Glo ATP luminescence, 48 h; Potency, µM (titrated, usually from 46.1 µM), without a hit: top-dose activity, negative = less viability, actives largely listed as cytotoxic; 1.6% of 360,000 active; AID 686970;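 further: NT is the 2HG producing partner of a matched IDH1 knockdown line; potency means the concentration at half of the fitted maximal effect; 0% = DMSO-treated cells and -100% = media-only wells without cells; nearly all actives have a fitted effect of over 55% in size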
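750 cells/well, RPMI + 5% FBS; 2 h settle, compound pin-transfer, 48 h at 37 degrees C. CellTiter-Glo 10 min RT, luminescence. Normalized to DMSO and media-only wells.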
TDP1 cell CPT = growth inhibition of DT40 Tdp1-/-;hTDP1 cells with camptothecin (screen for TDP1 inhibitors); chicken DT40 Tdp1-/-;hTDP1 cells + 20 nM CPT, ATP luminescence, 48 h; AID 686979; Potency, µM (titrated, usually from 46.2 µM), for inactives: top-dose activity change, negative = growth inhibition, hits mostly inhibitors; 12% of 420,000 active; further: potency means the concentration at half of the fitted maximal effect; nearly all actives have a fitted effect of over 55% in size
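Cell growth measured by CellTiter-Glo luminescence after a minimum 48 h, 37 C compound exposure with 20 nM CPT in Tdp1-knockout DT40 cells stably expressing hTDP1, seeded 400/well; qHTS titration format.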
The depositor's hits bear a star; ? = inconclusive; nt = no result given. Shown are actives, neighbours in structure and some others; about 19% of the full set was active somewhere. Unless noted, the call rests on the fitted dose curve; in most records, active means well fitted curve in the direction sought with a large enough effect; inconclusive means small, poorly fitted or top-dose-only effect, or another doubt; inactive means no such curve, though single readings can be large; an effect the other way counts as inactive or inconclusive. Unless noted, on the % scale 0 is the no-effect control and ±100 the full control effect.

SMILES | TDP1 cell noCPT | IL-1B inflam inh | HT1080 IDH1KD tx | HT1080-NT tox | TDP1 cell CPT
Cc1ccc2sc(N(Cc3cccnc3)C(=O)CCS(=O)(=O)c3ccccc3)nc2c1C | 6.5µM* | nt | nt | nt | 5.8µM*
Cc1ccc([N+](=O)[O-])cc1NC(=O)Nc1cccc(F)c1 | 9.2µM* | -18 | -12% | -5% | 4.6µM*
COc1ccc(N2C(=O)CC(Sc3nnnn3-c3ccc(F)cc3)C2=O)cc1 (configuration not stated) | 2.9µM* | -16 | 4.1µM* | 16µM* | 1.5µM*
CCS(=O)(=O)c1nc2ccccc2n1CC(=O)Nc1ccccc1C(=O)OC | -6% | nt | nt | nt | -1%
COc1ccc(C(N)c2nccc3cc(OC)c(OC)cc23)cc1OC (configuration not stated) | ? | -83* | -16% | 0% | ?
CN(C)CC(=O)N1c2ccccc2CCc2ccc(NC(=O)c3ccc(N)cc3)cc21 | -4% | -21 | 3% | -5% | -3%
N=C1SC(CC(=O)Nc2ccc([N+](=O)[O-])cc2)C(=O)N1c1ccccc1 (configuration not stated) | ? | -73* | ? | -21% | 0%
O=C1NCN(c2ccccc2)C12CCN(c1nnnn1-c1ccccc1)CC2 | ? | -6 | -14% | -9% | ?
CSc1ccccc1-n1nnnc1SCC(=O)Nc1cc(C)ccc1C | ? | -51* | -2% | 7% | -18%
Cc1ccc(S(=O)(=O)NCCNC(=O)c2ccc(C)nc2)cc1 | -9% | 53 | 24% | 11% | 7%
COC(=O)[C@@]1(Sc2ccc(C)cc2)CC(=O)N(c2ccccc2)[C@@H]1c1ccccc1 | 18µM* | -5 | ? | ? | 18µM*
CCCn1c(N)c(C(=O)COC(=O)CNC(=O)c2ccccc2OCC)c(=O)[nH]c1=O | -14% | ? | 0% | 1% | -11%
O=C1c2[nH]nc(-c3ccccc3O)c2C(c2ccc(F)cc2)N1Cc1ccco1 (configuration not stated) | 16µM* | -20 | ? | ? | 18µM*
O=[N+]([O-])c1cccc(S(=O)(=O)Nc2ccc3cn[nH]c3c2)c1 | -11% | 21 | 8% | 5% | -24%
Cc1ccc(C(=O)N2CC(C)CC(C)C2)cc1NC1=NC2CS(=O)(=O)CC2S1 (configuration not stated) | -3% | -27 | 4% | -3% | -3%
C[Se]CC[C@H](N)C(=O)O | -27% | nt | nt | nt | 8%
COc1cc(OC)cc(-c2cc3nc(C)c(CCC(=O)NC(C)CCc4ccco4)c(C)n3n2)c1 (configuration not stated) | 16µM* | -21 | -2% | 0% | ?
CCc1ccc(NC(=S)N2CCN(c3cccc(OC)c3)CC2)cc1 | -18% | 0 | -5% | -10% | -24%
O=C(Cc1ccc(F)cc1)Nc1ccc2[nH]ncc2c1 | ? | -4 | 5% | 20% | 3%
COC(=O)CCC1(C(N)=O)CCC(=O)c2ccccc21 (configuration not stated) | 0% | 14 | 27% | 16% | -18%
O=C(NC(=S)Nc1ccc(Cl)cn1)C(c1ccccc1)c1ccccc1 | 23µM* | 1 | 6% | 2% | ?
CC(C)(C)NC(=S)Nc1ccc(Nc2ccccc2)cc1 | 16µM* | ? | 6.3µM* | 5.6µM* | 15µM*
O=C(CSc1nnc(Cc2ccccc2)o1)c1cc(F)ccc1F | -4% | -1 | -4% | -3% | -8%
CCC(C(=O)c1ccccc1)N(C(=O)c1ccccc1Cl)N1C(=O)C2C3C=CC(C3)C2C1=O (configuration not stated) | ? | 10 | 1% | -1% | -18%
CCOC(=O)N1CCC2(CC1)NCCc1c2[nH]c2ccccc12 | -19% | 3 | 0% | -8% | -2%
